The list is not random: actives were taken first. Their share in the collection is about 2.1%.
FUS yeast rescue = rescues growth of FUS-expressing yeast; Potency, µM (series often up to 76.6 µM), actives largely listed as activators; AID 1347120; 390,000 compounds, 0.24% hits; S. cerevisiae FUS-expressing, growth rescue, OD600, 24 h; note: nearly all actives have a fitted effect of over 55% in size
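Absorbance at 600 nm, taken 24hr after compound addition, measured rescue of FUS-yeast growth at 30C. Induction used 2% galactose with seeding at OD 0.005. Controls: CP55940 from 92uM final, DMSO only.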
TDP-43 yeast inh = TDP-43 toxicity inhibition in yeast | Potency, µM (highest dose often 46.1 µM), hits mostly activators | 410,000 compounds, 1.8% hits | TDP-43 expressing yeast growth rescue, BacTiter-Glo, 24 h; note: nearly all actives have a fitted effect of over 50% in size
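Cell-based yeast growth screen: TDP-43 expression induced in galactose, inoculum OD600=0.02 after raffinose pregrowth to mid-log. Read-out BacTiter-Glo luminescence at 24 hr, 30 deg C; inhibition of toxicity seen as signal increase.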
aSyn rescue = inhibitors of alpha-synuclein toxicity in yeast; Yeast expressing alpha-synuclein, growth rescue, BacTiter-Glo, 24 h; Potency, µM (highest dose often 46.1 µM), hits mostly activators; 370,000 compounds, 0.14% hits; note: nearly all actives have a fitted effect of over 65% in size
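Galactose-induced alpha-syn yeast (OD600=0.02, raffinose-pregrown) + pinned cpd, 24 hr, 30 deg C; growth by BacTiter-Glo luminescence. Growth restoration scores as activation.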
Abeta yeast res = restores growth of yeast expressing A-beta42 peptide; yeast expressing A-beta42, growth rescue, OD600, 48 h; response scale: 0% DMSO, 100% iron-clioquinol control; Potency, µM (titrated, usually from 46.1 µM), actives largely listed as activators; 410,000 compounds, 0.063% hits; AID 1347071; note: nearly all actives have a fitted effect of over 55% in size
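Yeast A-beta toxicity model in growth medium with pinned compounds, 48 h at 30 C; growth read as absorbance at 600 nm. Normalized to FeCl3/clioquinol equimolar mix (positive) and DMSO (negative).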
Large screens that a line does not name were inactive. Calls come from the whole dose curve; as a rule, active = well fitted curve in the direction sought with a large enough effect; inconclusive = small, poorly fitted or top-dose-only effect, or another doubt; inactive = no such curve, though single readings can be large; an effect the other way counts as inactive or inconclusive.

COc1ccccc1N1CCN(S(=O)(=O)c2c(C)nc3sc(C)c(C)n3c2=O)CC1	none (no result: aSyn rescue)
COc1ccc(NC2=C(Cl)C(=O)N(c3ccccc3)C2=O)c(OC)c1	none
COCCCNC(=O)/C=C/c1ccc(Cl)cc1Cl	TDP-43 yeast inh 14µM
COc1ccc(CCNC(=O)CCCCCn2c(=O)[nH]c3cc(OC)c(OC)cc3c2=O)cc1OC	none (no result: aSyn rescue)
CCN(C(=O)c1cc2c(=O)n3ccccc3nc2s1)C1CCCCC1	TDP-43 yeast inh 17.8µM
Cc1ccccc1Oc1ncnc2sccc12	TDP-43 yeast inh 11µM
CCOC(=O)CC1COCCN1C(=O)c1cc(COc2ccc(F)cc2Cl)on1 (stereo not drawn)	TDP-43 yeast inh inconclusive (no result: FUS yeast rescue)
Cc1cc2oc(C(=O)Nc3c(C)n(C)n(-c4ccccc4)c3=O)cc(=O)c2cc1C	none (no result: aSyn rescue)
Cc1ccccc1CNC(=O)c1cc2ccccc2o1	TDP-43 yeast inh inconclusive
CN(C(=O)C1Cc2c(-c3ccccc3Oc3ccccc3)ccnc2O1)c1ccccc1 (stereo not drawn)	FUS yeast rescue inconclusive, TDP-43 yeast inh inconclusive
CN1C(=O)C(C)(C)c2cc(S(=O)(=O)NCC3CCC(C(=O)NCc4ccccc4)CC3)ccc21 (stereo not drawn)	none
COc1ccccc1N1CCN(C(=O)c2cc3c(s2)CCCCC3)CC1	TDP-43 yeast inh 22µM
COc1ccccc1NC(=O)Cc1ccc(-c2ccccc2)cc1	TDP-43 yeast inh 16µM
Cc1cc(C)c([N+](=O)[O-])cc1-c1ccc(/C=N/c2c(-c3ccco3)nc3ccccn23)o1	TDP-43 yeast inh 14.1µM
O=C(O)c1ccc(CSc2nc3ccccc3o2)cc1	TDP-43 yeast inh 13µM
CCN(CC)CCCNC(=O)C1c2ccccc2C(=O)N(C)C1c1ccc(OC)cc1 (stereo not drawn)	TDP-43 yeast inh 22µM
COc1ccc(-n2c(SCC(=O)N3CCCCC3C)nnc2-c2ccncc2)cc1 (stereo not drawn)	none (no result: TDP-43 yeast inh, aSyn rescue, Abeta yeast res)
CCOc1ccccc1C(=O)N1CCC(n2nnc3cc(C(F)(F)F)ccc32)CC1	TDP-43 yeast inh inconclusive
CCCCN1C(=O)C(CC(=O)NC2CCCC2)CC(C(=O)N2CCCCCC2)=C1C (stereo not drawn)	none (no result: aSyn rescue, Abeta yeast res)
CC(=O)OCc1c(-c2ccccc2)c2cc([N+](=O)[O-])ccc2n1C	none
CC(C)CC(=O)N1CCN(c2ccc([N+](=O)[O-])cc2Cl)CC1	TDP-43 yeast inh 13µM, aSyn rescue inconclusive
CC(=O)c1cccc(Nc2nc(-c3cccc(C)c3)nc3ccccc23)c1	FUS yeast rescue inconclusive, TDP-43 yeast inh 15.8µM (no result: aSyn rescue)
O=C(NCCc1ccccc1)OCc1cn(Cc2cc(F)ccc2F)nn1	none (no result: TDP-43 yeast inh, aSyn rescue, Abeta yeast res)
Brc1cc2c(cc1Br)OCCOCCOCCO2	TDP-43 yeast inh 20µM
CCc1cccc(C)c1NC(=O)CCCSc1nc2ccccc2s1	none
CCn1c(SCc2ccc(F)cc2)nc2c(c1=O)SCC2	TDP-43 yeast inh 18µM
O=C1OC(c2cccc3c(F)cccc23)c2ccccc21 (stereo not drawn)	TDP-43 yeast inh 20µM
O=C(O)c1ccc(OS(=O)(=O)c2cccc(C(F)(F)F)c2)cc1	TDP-43 yeast inh inconclusive
CCCCOc1ccc(C2C(=O)N(C3CCCCC3)CC(=O)N2CCCC)cc1 (stereo not drawn)	FUS yeast rescue inconclusive (no result: aSyn rescue)
CCc1ccccc1NC(=O)C1CCCN(C(=O)c2cnn(-c3ccccc3)c2-n2cccc2)C1 (stereo not drawn)	none (no result: aSyn rescue)
COc1ccc(CCNC(=O)c2c(C)nn(-c3ccc(F)cc3)c2-n2cccc2)cc1OC	aSyn rescue inconclusive
CCCc1nc(SC)ncc1C(=O)N1CCN(c2ccc(Cl)cc2)CC1	TDP-43 yeast inh 35.5µM (no result: aSyn rescue)
COc1ccc2nc(-c3ccccc3)[nH]c2c1	none
O=C(CCC1CCCCC1)NC1CCCCC1	none (no result: FUS yeast rescue)
C=CCN=c1scc(-c2ccc(F)cc2)n1/N=C/c1ccccn1	TDP-43 yeast inh inconclusive, Abeta yeast res inconclusive
O=C(NS(=O)(=O)Oc1ccccc1F)OC[C@@H]1CCCN2CCCCC12 (stereo partly drawn)	none
COc1ccc(/C=N/n2c(SC)nnc2-c2ccccc2)cc1C	TDP-43 yeast inh 16µM
O=C(NCc1cccs1)C1CCCN1C(=O)Nc1ccc(F)cc1 (stereo not drawn)	none
CC(=O)c1cccc(NC(=O)C2Cc3c(-c4ccc(Cl)cc4)ccnc3O2)c1 (stereo not drawn)	FUS yeast rescue 40µM, TDP-43 yeast inh inconclusive, aSyn rescue inconclusive
Cc1ccc(NC2=C(Cl)C(=O)OC2OC(C)C)cc1 (stereo not drawn)	TDP-43 yeast inh inconclusive
O=C(Cc1ccc(-c2ccccc2)cc1)Nc1ccccn1	TDP-43 yeast inh 14µM
Cc1ccnc2nc(C(=O)OCCOc3cccc(Br)c3)nn12	TDP-43 yeast inh 16µM, Abeta yeast res inconclusive
Cc1ccc(C)c(N2CCN(C(=O)C(C)n3nc(C)c4sc5ccccc5c4c3=O)CC2)c1 (stereo not drawn)	none (no result: aSyn rescue)
COc1ccc(CCC(=O)N2CCN(c3cccc(C)c3C)CC2)cc1	TDP-43 yeast inh inconclusive
CCOc1cccc(-c2nnc3sc(C4CCCCC4)nn23)c1	FUS yeast rescue inconclusive, TDP-43 yeast inh 18µM
CC(O)(c1cccc(F)c1)c1nc(-c2cccc(C#N)c2)cs1 (stereo not drawn)	TDP-43 yeast inh 35µM
O=C1CCN(S(=O)(=O)c2ccccc2)CCN1CCOCc1ccc(Cl)cc1	none
COc1ccc(-c2nc(CCl)cs2)cc1	none
CC1CCN(c2nc(-c3ccncc3)nc3ccccc23)CC1	TDP-43 yeast inh 12.6µM, aSyn rescue inconclusive
Cc1onc(-c2c(F)cccc2Cl)c1C(=O)c1ccccc1	Abeta yeast res inconclusive
COC(=O)[C@]12C[C@H](CC(=O)NCc3ccc(OC)c(OC)c3)C(=O)N(Cc3ccc(Cl)cc3Cl)C1=C[C@H](C(C)C)O[C@@H]2C1CC1	FUS yeast rescue 28µM (no result: TDP-43 yeast inh, aSyn rescue, Abeta yeast res)
Cc1nn(Cc2ccc(F)cc2)c(C)c1NC(=O)c1cnn2c1NC(c1cccs1)CC2C(F)(F)F (stereo not drawn)	FUS yeast rescue 28µM
Fc1ccc(NCc2nnc(SCc3ccccc3)o2)cc1	TDP-43 yeast inh inconclusive
COc1ccc(CSc2ccc(-c3nc4ccccn4c3NCc3ccccc3)cc2OC)cc1	FUS yeast rescue inconclusive, TDP-43 yeast inh 35µM
Cc1ccc(CCNC(=O)c2c(C)nn(-c3ccc(F)cc3)c2-n2cccc2)cc1	TDP-43 yeast inh 22µM
CCCCN(CC)c1nc(-c2ccccc2F)nc2ccccc12	none (no result: aSyn rescue)
Cc1nn(C)c2c1c(C(F)(F)F)cc(=O)n2CC(=O)N1CCN(c2ccccc2F)CC1	FUS yeast rescue inconclusive, TDP-43 yeast inh 22µM (no result: aSyn rescue)
S=C(NCCc1ccccc1)N1CCC2CC1c1cc(-c3ccc4c(c3)OCO4)ccc12 (stereo not drawn)	TDP-43 yeast inh inconclusive
COc1ccc(CC(=O)N2CCN(c3cccc(C)c3C)CC2)cc1	TDP-43 yeast inh 11µM
O=C(COc1ccc2c(c1)OCO2)Nc1nccs1	none

Screens as filed in PubChem.
